Laboratory results reported in PubChem BioAssay.

Biological target: Voltage-gated potassium channel subunit beta-2 (Rattus norvegicus) (UniProt P62483)
Test: inhibitors of rat Kvbeta2 reductase activity – biochemical, NADPH fluorescence, primary screen (AID 622;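 active means fluorescence slope higher than the sample average by over 3 SD, cut at about -0.22 in these data, passing the limit was not always enough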;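 further: slope of raw intensity against log time taken from 70 to 1610 s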)
Conditions: recombinant KvBeta, 4-cyanobenzaldehyde reduction, at 10 µM, hits give high values

Voltage-gated potassium channel subunit beta-2 (Rattus norvegicus), sequence (P62483 whole entry, looked up): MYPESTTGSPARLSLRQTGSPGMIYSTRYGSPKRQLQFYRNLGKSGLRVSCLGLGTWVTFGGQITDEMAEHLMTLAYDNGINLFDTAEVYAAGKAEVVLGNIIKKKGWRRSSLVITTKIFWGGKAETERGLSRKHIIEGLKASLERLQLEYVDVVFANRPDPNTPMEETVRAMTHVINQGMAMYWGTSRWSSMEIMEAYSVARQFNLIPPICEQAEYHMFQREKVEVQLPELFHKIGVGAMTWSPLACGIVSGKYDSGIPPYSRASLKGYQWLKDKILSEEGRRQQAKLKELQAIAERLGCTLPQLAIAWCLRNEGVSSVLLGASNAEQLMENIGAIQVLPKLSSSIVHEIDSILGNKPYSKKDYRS

Fluorescence slope, inactive:
Cc1ccccc1N1C(=O)C2ON(c3ccccc3)C(c3ccncc3)C2C1=O (stereo unspecified) -0.445
CCN(CC)CCCN1C(=O)C(=O)/C(=C(/O)c2ccc(Cl)cc2)C1c1ccccn1 (stereo unspecified) -0.442
CN/C(=C/[N+](=O)[O-])NCCSCc1ccc(CN(C)C)o1 -0.46
Clc1ccccc1CN1CCc2sccc2C1 -0.439
COc1ccc(C2C=C(c3ccc(Cl)cc3)Nc3nc(NC(C)=O)nn32)cc1 (stereo unspecified) -0.144
N#Cc1nc(-c2ccccc2Cl)oc1N1CCCCC1 -0.535
CC1=CC(c2ccccc2)n2nc(N3C(=O)C4CC=CCC4C3=O)nc2N1 (stereo unspecified) -0.41
CC(C)Cn1nc(NC(=O)C(C)(C)C)c2cc3ccccc3nc21 -0.371
CNCCCN1c2ccccc2CCc2ccccc21 -0.533
COc1ccc(CNC(=O)[C@H](C)NC(=O)C2CCN(S(=O)(=O)c3ccc(C)cc3)CC2)cc1 -0.475
CCOc1ccc(/C(O)=C2/C(=O)C(=O)N(c3nc(C)c(C)s3)C2c2ccco2)cc1 (stereo unspecified) -0.39
N#C/C(=N\O)c1nc(-c2ccccc2)cs1 -0.418
CCc1cc(=O)oc2c(CN3CCCC3)c(O)c(Cl)cc12 -0.247
COc1cccc(-c2nc(NC(C)(C)C)c3ccccc3n2)c1O -0.422
CCOC(=O)C1=C(C)NC(C)=C(C(=O)OC)C1c1cccc(Cl)c1Cl (stereo unspecified) -0.431
CC1(C)CC(NC(=O)C23CCC(C)(/C(=N/O)C2)C3(C)C)CC(C)(C)N1 (stereo unspecified) -0.399
O=C1C(CCS(=O)c2ccccc2)C(=O)N(c2ccccc2)N1c1ccccc1 (stereo unspecified) -0.436
COc1ccc(C(=O)Nc2nc(N)n(-c3ccccc3)n2)cc1OC -0.426
COC(=O)C1=C(C)N=C2SC(C)C(=O)N2C1/C=C/c1ccccc1OC (stereo unspecified) -0.423
CN1CCN(Cc2c(O)ccc3c(-c4ccccc4)cc(=O)oc23)CC1 -0.269
Cc1ccc(N2C(=O)C3ON(c4ccccc4)C(c4ccncc4)C3C2=O)c(C)c1 (stereo unspecified) -0.437
COc1ccccc1-c1cc(-c2cc(Cl)ccc2O)n[nH]1 -0.453
Cc1ccc(N(Cc2cc3ccccc3[nH]c2=O)C(=O)c2ccco2)c(C)c1 -0.459
c1ccc(-c2nc(NCC3CCCO3)c3ccccc3n2)nc1 (stereo unspecified) -0.436
CCCOC(=O)C1[C@H]2C(=O)N(Cc3ccco3)C[C@]23C=C[C@H]1O3 (stereo partly specified) -0.424
Oc1ccc(Br)cc1-c1cc(-c2ccccc2F)[nH]n1 -0.479
CCOC(=O)c1cc2c(=O)n3ccccc3nc2n(Cc2ccccc2Cl)c1=N -0.39
Cc1c(C)c2cc(Cl)c(O)c(CN3CCN(C)CC3)c2oc1=O -0.121
Oc1ccccc1-c1nc(NCc2ccco2)c2ccccc2n1 -0.396
Cc1ccc2cc(CN(C(=O)c3ccco3)c3ccccc3C)c(=O)[nH]c2c1 -0.477
Cc1noc(NS(=O)(=O)c2ccc(N)cc2)c1C -0.478
CCn1nc(C(=O)O)c(=O)c2cc3c(cc21)OCO3 -0.476
O=C(O)CCCCCN1C(=O)CCC1=O -0.456
CC(C)Oc1ccc2c(=O)c(-c3ccccc3)coc2c1 -0.425
COc1ccc(NCc2cc3ccccc3[nH]c2=O)cc1 -0.408
CC(=O)Nc1n[nH]c(S(=O)(=O)Cc2ccc(Cl)cc2Cl)n1 -0.401
Cc1oncc1C(=O)Nc1ccc(C(F)(F)F)cc1 -0.489
O=C1C2ON(c3ccccc3)C(c3ccncc3)C2C(=O)N1c1ccccc1 (stereo unspecified) -0.419

Biological target: Voltage-gated potassium channel subunit beta-2 (Rattus norvegicus) (UniProt P62483)
Test: enhancers of rat Kvbeta2 NADPH turnover – biochemical, NADPH fluorescence, primary screen (AID 623);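 further: fluorescence intensity change per second fitted from 20 to 320 s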
Conditions: Recombinant KvBeta, NADPH fluorescence decrease slope, 10 min; at 10 µM; hits give low values

NADPH fluorescence slope, inactive:
Cc1ccccc1N1C(=O)C2ON(c3ccccc3)C(c3ccncc3)C2C1=O (stereo unspecified) -0.000127
CCN(CC)CCCN1C(=O)C(=O)/C(=C(/O)c2ccc(Cl)cc2)C1c1ccccn1 (stereo unspecified) -0.000153
CN/C(=C/[N+](=O)[O-])NCCSCc1ccc(CN(C)C)o1 1.7e-05
Clc1ccccc1CN1CCc2sccc2C1 -5e-05
COc1ccc(C2C=C(c3ccc(Cl)cc3)Nc3nc(NC(C)=O)nn32)cc1 (stereo unspecified) 4.9e-05
N#Cc1nc(-c2ccccc2Cl)oc1N1CCCCC1 -6.6e-05
CC1=CC(c2ccccc2)n2nc(N3C(=O)C4CC=CCC4C3=O)nc2N1 (stereo unspecified) -0.000143
CC(C)Cn1nc(NC(=O)C(C)(C)C)c2cc3ccccc3nc21 -0.000242
CNCCCN1c2ccccc2CCc2ccccc21 -5.3e-05
COc1ccc(CNC(=O)[C@H](C)NC(=O)C2CCN(S(=O)(=O)c3ccc(C)cc3)CC2)cc1 -9.4e-05
CCOc1ccc(/C(O)=C2/C(=O)C(=O)N(c3nc(C)c(C)s3)C2c2ccco2)cc1 (stereo unspecified) -5.6e-05
N#C/C(=N\O)c1nc(-c2ccccc2)cs1 -0.000175
CCc1cc(=O)oc2c(CN3CCCC3)c(O)c(Cl)cc12 -3.3e-05
COc1cccc(-c2nc(NC(C)(C)C)c3ccccc3n2)c1O -0.000132
CCOC(=O)C1=C(C)NC(C)=C(C(=O)OC)C1c1cccc(Cl)c1Cl (stereo unspecified) -6.6e-05
CC1(C)CC(NC(=O)C23CCC(C)(/C(=N/O)C2)C3(C)C)CC(C)(C)N1 (stereo unspecified) -0.000147
O=C1C(CCS(=O)c2ccccc2)C(=O)N(c2ccccc2)N1c1ccccc1 (stereo unspecified) -4.2e-05
COc1ccc(C(=O)Nc2nc(N)n(-c3ccccc3)n2)cc1OC -0.000152
COC(=O)C1=C(C)N=C2SC(C)C(=O)N2C1/C=C/c1ccccc1OC (stereo unspecified) -0.00012
CN1CCN(Cc2c(O)ccc3c(-c4ccccc4)cc(=O)oc23)CC1 -2.1e-05
Cc1ccc(N2C(=O)C3ON(c4ccccc4)C(c4ccncc4)C3C2=O)c(C)c1 (stereo unspecified) -0.000117
COc1ccccc1-c1cc(-c2cc(Cl)ccc2O)n[nH]1 -1.7e-05
Cc1ccc(N(Cc2cc3ccccc3[nH]c2=O)C(=O)c2ccco2)c(C)c1 -0.000111
c1ccc(-c2nc(NCC3CCCO3)c3ccccc3n2)nc1 (stereo unspecified) -0.000131
CCCOC(=O)C1[C@H]2C(=O)N(Cc3ccco3)C[C@]23C=C[C@H]1O3 (stereo partly specified) -0.000134
Oc1ccc(Br)cc1-c1cc(-c2ccccc2F)[nH]n1 -9.7e-05
CCOC(=O)c1cc2c(=O)n3ccccc3nc2n(Cc2ccccc2Cl)c1=N -0.000121
Cc1c(C)c2cc(Cl)c(O)c(CN3CCN(C)CC3)c2oc1=O 3.5e-05
Oc1ccccc1-c1nc(NCc2ccco2)c2ccccc2n1 -0.000126
Cc1ccc2cc(CN(C(=O)c3ccco3)c3ccccc3C)c(=O)[nH]c2c1 1.8e-05
Cc1noc(NS(=O)(=O)c2ccc(N)cc2)c1C 2.4e-05
CCn1nc(C(=O)O)c(=O)c2cc3c(cc21)OCO3 -5.5e-05
O=C(O)CCCCCN1C(=O)CCC1=O -0.000125
CC(C)Oc1ccc2c(=O)c(-c3ccccc3)coc2c1 -6.4e-05
COc1ccc(NCc2cc3ccccc3[nH]c2=O)cc1 -3.2e-05
CC(=O)Nc1n[nH]c(S(=O)(=O)Cc2ccc(Cl)cc2Cl)n1 -0.000133
Cc1oncc1C(=O)Nc1ccc(C(F)(F)F)cc1 -4.6e-05
O=C1C2ON(c3ccccc3)C(c3ccncc3)C2C(=O)N1c1ccccc1 (stereo unspecified) -0.000134
